Screening data (PubChem BioAssay)
Shown is part of a subset that was picked to be rich in hits.
HT1080 IDH1KD tx = HT-1080 IDH1 knockdown cell toxicity (counter line) | actives 2% (n = 360,000) | HT-1080 IDH1 knockdown viability, ATP luminescence, 48 h | Potency, µM (titrated, usually from 46.1 µM), usual class: cytotoxic
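IDH1KD HT-1080 cells, 750/well, RPMI + 5% FBS; compound pinned after 2 h settling; 48 h, 37 °C; CellTiter-Glo luminescence; % activity normalised to DMSO and no-cell wells; curves fitted, classed by r2 and efficacy.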
TDP1 cell CPT = DT40-hTDP1 cell growth loss with CPT. Potency, µM (doses to about 46.2 µM), actives largely listed as inhibitors. actives 12% (n = 420,000). chicken DT40 Tdp1-/-;hTDP1 cells + 20 nM CPT, ATP luminescence, 48 h; note: nearly all actives have a fitted effect of over 55% in size
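Chicken DT40 Tdp1-/- cells stably complemented with human TDP1 were seeded at 400 cells/well in medium containing 20 nM camptothecin, exposed to pin-transferred compounds, and grown at 37 °C for at least 48 hr. Viability was read as ATP luminescence.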
IL1B secr inh = inhibitors of inflammasome signaling (IL-1 beta secretion) | THP-1 LPS/ATP IL-1B secretion, AlphaLISA, 16 h; active compounds read low | actives 4.7% (n = 360,000) | activity change, % at 57.5 µM | AID 743279; in the data active = activity change below about -50%; inconclusive = mostly about -30% to -49%
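Secreted IL-1B measured by AlphaLISA bead assay after 16 h compound exposure of THP-1 cells; compounds (final up to 57.5 uM) added 1 h before LPS (250 ng/mL) and ATP (1.25 mM) stimulation; lower signal means less secretion.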
DT40 TDP1 no CPT = qHTS for Inhibitors of human tyrosyl-DNA phosphodiesterase 1 (TDP1): qHTS in cells in absence of CPT | DT40 Tdp1-/- hTDP1 cells, no CPT, ATP luminescence, 48 h | Potency, µM (top dose mostly 46.2 µM), usual class: inhibitors | actives 15% (n = 420,000) | AID 686978, 2013; note: nearly all actives have a fitted effect of over 55% in size
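Camptothecin absent (DMSO only). Human TDP1-complemented DT40 knockout cells, 400 cells/well, 37 °C for minimum 48 hr; ATP measured via CellTiter-Glo, 30 min dark incubation, luminescence.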
HT1080-NT tox = kills 2HG-producing HT-1080-NT fibrosarcoma cells. AID 686970. actives 1.6% (n = 360,000). Potency, µM (highest dose often 46.1 µM), actives largely listed as cytotoxic. HT-1080-NT fibrosarcoma viability, CellTiter-Glo ATP luminescence, 48 h;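 note: NT is the 2HG producing partner of a matched IDH1 knockdown line; nearly all actives have a fitted effect of over 55% in size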
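Toxicity toward the 2HG-producing NT line was scored as %Activity, normalised to DMSO and no-cell wells, from CellTiter-Glo luminescence after 48 hours' treatment.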
ALOX12 inh = blocks human arachidonate 12S-lipoxygenase. P18054. purified 12hLO, xylenol orange hydroperoxide absorbance. Potency, µM (doses to about 108 µM), actives largely listed as inhibitors. actives 1.1% (n = 580,000). AID 1671190
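Hydroperoxide product was detected by ferrous iron/xylenol orange as the 573 to 405 nm absorbance ratio. Arachidonic acid at 40 uM (final) was turned over for 30 min at room temperature by 150 nM human 12hLO, pH 7.0 Hepes buffer, after 15 min compound preincubation.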
Each line names hits and unclear results; the compound was inactive in the other large screens. Unless noted, calls come from the whole dose curve; as a rule, active = well fitted curve in the direction sought with a large enough effect; inconclusive = small, poorly fitted or top-dose-only effect, or another doubt; inactive = no such curve, though single readings can be large; an effect the other way counts as inactive or inconclusive.

CCc1nnc(N/N=C/c2c(F)cccc2Cl)n1N	HT1080 IDH1KD tx inconclusive, TDP1 cell CPT inconclusive, HT1080-NT tox inconclusive
CCOc1ccc(-n2cc(C(=O)Nc3cccc(C)n3)c3cc(OC)c(OC)cc3c2=O)cc1	TDP1 cell CPT inconclusive, DT40 TDP1 no CPT 26µM, ALOX12 inh inconclusive
Cc1cc(/C=N/O)c(C)n1-c1ccc(Br)cc1	DT40 TDP1 no CPT inconclusive
CO[C@H]1C(=O)N(C(C)C)[C@H]1C1CCN(S(=O)(=O)Cc2ccccc2F)CC1	none (no result: HT1080 IDH1KD tx, TDP1 cell CPT, IL1B secr inh, DT40 TDP1 no CPT, HT1080-NT tox)
COc1cccc(C(=O)NC(C(=O)NCC(C)C)C2CCN(C(=O)c3ccc(F)cc3)CC2)c1 (configuration not stated)	none (no result: HT1080 IDH1KD tx, TDP1 cell CPT, IL1B secr inh, DT40 TDP1 no CPT, HT1080-NT tox)
COc1ccc(C(=O)NCCC2=CCCCC2)cc1S(=O)(=O)N1CCOCC1	ALOX12 inh inconclusive
CCc1nc2nc(C)cc(Nc3ccc(OC)cc3OC)n2n1	none (no result: HT1080 IDH1KD tx, IL1B secr inh, HT1080-NT tox)
O=C(Nc1ccc(N2CCCC2)c(S(=O)(=O)Nc2cccc(C(F)(F)F)c2)c1)c1cccs1	TDP1 cell CPT inconclusive, IL1B secr inh inconclusive, DT40 TDP1 no CPT 14.6µM
CC(C)c1onc(C(=O)NCc2ccccc2)c1[N+](=O)[O-]	TDP1 cell CPT 16µM, DT40 TDP1 no CPT 21µM
COc1ccc(CNC(=O)C2CCN(S(=O)(=O)c3ccc(N4CCCC4=O)cc3)CC2)cc1	TDP1 cell CPT 25.9µM, DT40 TDP1 no CPT 11.6µM
COc1ccc(/C=C2\SC(=O)NC2=S)cc1OC	HT1080 IDH1KD tx inconclusive, TDP1 cell CPT 10µM, IL1B secr inh -74, DT40 TDP1 no CPT inconclusive, HT1080-NT tox inconclusive, ALOX12 inh 40µM
CC1CC(C)CN(CCOc2ccc(Br)cc2)C1 (configuration not stated)	ALOX12 inh inconclusive
O=C(Nc1nc(-c2cccs2)cs1)C1=COCCO1	TDP1 cell CPT inconclusive, DT40 TDP1 no CPT 23µM, ALOX12 inh inconclusive
CCOC(=O)c1ccc(Oc2c(C)oc3cc(OS(C)(=O)=O)ccc3c2=O)cc1	TDP1 cell CPT 16µM, DT40 TDP1 no CPT 16µM
COc1ccc(-c2csc(NC(=O)Cc3ccccc3F)n2)c(OC)c1	TDP1 cell CPT inconclusive, IL1B secr inh -60, DT40 TDP1 no CPT inconclusive
O=C(c1cc(-c2ccncc2)nc2ccccc12)N1CCCC(C(F)(F)F)C1 (configuration not stated)	TDP1 cell CPT inconclusive, DT40 TDP1 no CPT 18µM
COc1c(C)cnc(CN2CCN(C(C(=O)O)c3c[nH]c4ccccc34)CC2)c1C (configuration not stated)	none (no result: HT1080 IDH1KD tx, TDP1 cell CPT, IL1B secr inh, DT40 TDP1 no CPT, HT1080-NT tox)
CCCC(C(=O)NCCC(C)C)N(Cc1ccccc1)C(=O)c1snc(C(N)=O)c1N (configuration not stated)	TDP1 cell CPT 18.4µM, DT40 TDP1 no CPT inconclusive, ALOX12 inh inconclusive
Cc1ccc(CCNC(=O)C2CCN(S(=O)(=O)N3CCCCC3)CC2)cc1	none
Cc1cc(NCc2ccco2)nc2cc(O)ccc12	TDP1 cell CPT inconclusive, DT40 TDP1 no CPT inconclusive
CCN(CC(O)COc1ccc(OCC(O)CN(CC)C2CCCCC2)cc1)C1CCCCC1 (configuration not stated)	HT1080 IDH1KD tx inconclusive, TDP1 cell CPT inconclusive, IL1B secr inh -65.6, DT40 TDP1 no CPT inconclusive
COc1cc(S(=O)(=O)NCc2ccncc2)ccc1Br	TDP1 cell CPT 8.2µM, DT40 TDP1 no CPT 9.2µM, HT1080-NT tox inconclusive
O=C(Nc1cc(Cl)ccc1Cl)C1(c2cccs2)CCOCC1	TDP1 cell CPT 16µM, DT40 TDP1 no CPT 21µM (no result: HT1080 IDH1KD tx, IL1B secr inh, HT1080-NT tox)
NC(=S)N=Nc1c(O)n(CC(=O)Nc2ccccc2)c2ccccc12	HT1080 IDH1KD tx inconclusive, HT1080-NT tox inconclusive
Cc1cc(-c2ccc(S(=O)(=O)NC3CCOC4(CCOCC4)C3)o2)on1 (configuration not stated)	none (no result: HT1080 IDH1KD tx, TDP1 cell CPT, IL1B secr inh, DT40 TDP1 no CPT, HT1080-NT tox)
